# This is part of a sample that, as a whole, favours compounds with a hit. Of some 83,000 tested, about 20% had one in any assay.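 Each cell line was grown in a 96-well plate and treated with one concentration of compound for 48 hours. Values below 10 were considered active.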 Unmarked numbers belong to inactive results. Activity calls are given as the source filed them.
# Legend:
# Experiment in all cases: NCI-60 one-dose screen, 48 h (100 = growth as untreated, 0 = no growth, -100 = all killed)
# Conditions in all cases: 10 µM unless noted
# [1] = tested on: DU-145 prostate
# [2] = tested on: K-562 leukemia
# [3] = tested on: MALME-3M melanoma
# [4] = tested on: MDA-MB-231 breast
# [5] = tested on: RXF 393 renal
# [6] = tested on: SF-268 CNS
# [7] = tested on: SF-295 CNS
# [8] = tested on: SF-539 CNS
# [9] = tested on: UACC-257 melanoma
# [10] = tested on: M14 melanoma
# [11] = tested on: HCT-15 colon
# [12] = tested on: HT29 colon
# [13] = tested on: SNB-75 CNS
# [14] = tested on: SNB-19 CNS
# [15] = tested on: U251 CNS
# [16] = tested on: PC-3 prostate
# [17] = tested on: SK-MEL-5 melanoma
# [18] = tested on: UACC-62 melanoma
# [19] = tested on: LOX IMVI melanoma
# [20] = tested on: SK-MEL-28 melanoma
Compound,growth [1],growth [2],growth [3],growth [4],growth [5],growth [6],growth [7],growth [8],growth [9],growth [10],growth [11],growth [12],growth [13],growth [14],growth [15],growth [16],growth [17],growth [18],growth [19],growth [20]
CCN(CC)Cc1cc(Nc2ccnc3cc(Cl)ccc23)ccc1O,97.4%,87.1%,104%,72.3%,97.4%,77.8%,93.4%,85.6%,112%,91.2%,68%,81.2%,83.4%,88.7%,89.4%,93.2%,96.7%,92.7%,85.8%,–
O=C(CCl)NNc1nccc(Nc2ccc(S(=O)(=O)Nc3ccncc3)cc2)n1,32.1%,17.6%,32.2%,46.7%,48.2%,37.6%,67.7%,5.24% (active),52.1%,45.2%,22.2%,27.4%,54.7%,31.1%,-9.06% (active),56%,7.95% (active),31.4%,17.6%,–
Cn1c(=O)c2[nH]c(SCC(=O)Nc3ccc(C(=O)/C=C/c4ccccc4Cl)cc3)nc2n(C)c1=O,102%,84.4%,112%,106%,105%,89.7%,90.5%,101%,86.1%,99.5%,92.5%,119%,77.1%,97.1%,91.9%,93.4%,90%,95.6%,96.4%,–
NC(=O)c1c(NC(=O)c2cccs2)sc2c1CCC(=O)C2,80.3%,10.3%,67%,26.1%,46.4%,30.3%,86.9%,-3.38% (active),63.7%,26.1%,16.2%,46.3%,28.3%,40.2%,14.9%,10.5%,71.5%,4.69% (active),30.3%,–
CCN1CCN(CC(=O)Nc2nc3ccc(NCc4ccc(F)cc4)cc3s2)CC1,95.1%,58.8%,90.7%,91%,94.8%,94.3%,99%,74.1%,108%,91.4%,67.3%,77.4%,90.8%,99.2%,81.9%,78.9%,90.8%,87.4%,78.6%,102%
CN1C(=O)/C(=C2\SC(=Nc3ccccc3)N(Nc3ccccc3)C2=O)c2ccccc21,109%,99.5%,110%,91.4%,109%,95.4%,105%,94.9%,106%,101%,105%,119%,78.9%,95.9%,100%,86.6%,99.3%,81.3%,93.5%,–
COc1cccc(-c2cc(-c3cccc(Cl)c3)c(C#N)c(=O)[nH]2)c1,88%,31.3%,69.8%,96.1%,75%,79.1%,74.2%,74.5%,85.5%,58.3%,48.6%,103%,30.8%,71.8%,73.2%,73.7%,68.6%,42.4%,75.1%,–
CC[N+]1(CC)CC[N+]2(CCCC(C)CC2)CC1 (stereo not drawn),111%,107%,97.6%,106%,113%,108%,98.8%,99.2%,98.2%,106%,104%,99.7%,115%,102%,111%,96.6%,104%,100%,105%,104%
CC1(C)N=C(N)N=C(N)N1c1cccc(CCc2ccccc2)c1,37.3%,23.1%,79.1%,68.9%,78.5%,32.4%,41.9%,23%,39.3%,55.4%,85.8%,14.3%,63%,31.3%,38.1%,34.6%,12%,24.7%,24%,46.3%
Cn1cc(-c2csc(-c3cn(CCCN4CCOCC4)c4ccccc34)n2)c2cccnc21,97.9%,26.2%,108%,76.5%,65.7%,91.7%,79.5%,89.4%,89.3%,83.6%,55.5%,32.9%,82.6%,90.8%,64.3%,68%,64.6%,92.5%,79%,88.6%
N#Cc1ccc(O)c(C2=NCC(Cc3ccccc3)O2)c1 (stereo not drawn),55.7%,26.5%,64.3%,77.6%,62.4%,52.2%,31.2%,68.7%,63.6%,45.4%,21.2%,72.6%,70.6%,55.6%,23.8%,35.3%,35.5%,42%,32.6%,–
O=S(=O)(Oc1ccc(Br)cc1)c1ccc(Cl)cc1,93.8%,108%,85.5%,117%,114%,99.2%,94.6%,110%,118%,94.3%,97.6%,99%,121%,103%,106%,91.7%,101%,98.6%,95.1%,–
CC1(C)N=C(N)N=C(N)N1c1ccc(CCCCc2ccccc2)c(Cl)c1,27%,18%,52.2%,42.5%,30.6%,19.6%,29.6%,-3.79% (active),3.22% (active),33.5%,20.5%,-11.2% (active),18.3%,21.4%,3.58% (active),6.3% (active),-76.1% (active),8.84% (active),8.69% (active),–
O=C(/C=C(O)/C=C/c1cccc2[nH]ccc12)/C=C/c1cccc2[nH]ccc12,95.6%,14.5%,69.4%,73.8%,87.4%,89.5%,95.5%,90.4%,86.4%,38.9%,61.5%,38.4%,92.2%,72.6%,45.2%,66.8%,76%,68%,63.7%,–
COc1ccc2c(c1)c(-c1nc(-c3c[nH]c4ncccc34)cs1)cn2CCCN1CCOCC1,41.5%,-5.12% (active),5.55% (active),9.85% (active),-9.75% (active),43.9%,-34.4% (active),33.6%,49.9%,10%,13.7%,-12.9% (active),21.4%,54.4%,16.3%,18.2%,31.6%,44.1%,17%,–
N#Cc1cncc(-c2ccc3ncnc(Nc4cccc(Cl)c4)c3c2)c1,63.4%,87%,76.8%,66.6%,45.9%,68.5%,76%,78%,72.6%,83.8%,77.9%,66.8%,65.5%,63.3%,62.1%,63.5%,75.4%,81.7%,91.1%,–

# — PubChem BioAssay (NCI)
